TDP1 cell noCPT = qHTS for Inhibitors of human tyrosyl-DNA phosphodiesterase 1 (TDP1): qHTS in cells in absence of CPT | 420,000 tested, 15% active | DT40 Tdp1-/- hTDP1 cells, no CPT, ATP luminescence, 48 h | Potency, µM (highest dose often 46.2 µM), inactives show at the highest dose activity change, negative = growth inhibition, actives largely listed as inhibitors; further: potency means the concentration at half of the fitted maximal effect; nearly all actives have a fitted effect of over 55% in size
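Cells were dispensed at 400 per well, compounds added by pin tool, plates incubated ≥48 hr at 37 °C, then CellTiter-Glo added for 30 min at room temperature before luminescence reading. Line: DT40 Tdp1-/- complemented with hTDP1; camptothecin omitted.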
HT1080 IDH1KD tx = toxicity to HT-1080 IDH1 knockdown cells (counter line) | HT-1080 IDH1 knockdown viability, ATP luminescence, 48 h | Potency, µM (series often up to 46.1 µM), without a hit: top-dose activity, negative = toxicity, hits mostly cytotoxic | 360,000 tested, 2% active;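 further: potency means the concentration at half of the fitted maximal effect; 0% = DMSO wells and -100% = cell-free medium wells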
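In this qHTS, HT-1080 cells depleted of IDH1 are exposed for 48 h at 37 °C to compound titrations. Toxicity is scored from CellTiter-Glo luminescence, with DMSO as full viability and medium alone as none.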
IL-1B inflam inh = blocks inflammasome-driven IL-1 beta release; THP-1 LPS/ATP IL-1B secretion, AlphaLISA, 16 h; active compounds read low; activity change, % at 57.5 µM; 360,000 tested, 4.7% active; AID 743279; in the data active means activity change below about -50%; inconclusive means mostly about -30% to -49%
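Secreted IL-1B measured by AlphaLISA bead assay after 16 h compound exposure of THP-1 cells; compounds (final up to 57.5 uM) added 1 h before LPS (250 ng/mL) and ATP (1.25 mM) stimulation; lower signal means less secretion.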
HT1080-NT tox = kills 2HG-producing HT-1080-NT fibrosarcoma cells | HT-1080-NT fibrosarcoma viability, CellTiter-Glo ATP luminescence, 48 h | Potency, µM (top dose mostly 46.1 µM), without a hit: at the top dose activity, negative = less viability, actives largely listed as cytotoxic | 360,000 tested, 1.6% active | AID 686970;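 further: NT is the 2HG producing partner of a matched IDH1 knockdown line; potency means the concentration at half of the fitted maximal effect; 0% = DMSO-treated cells and -100% = media-only wells without cells; nearly all actives have a fitted effect of over 55% in size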
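Read-out is CellTiter-Glo luminescence after 10 minutes at room temperature, following 48 hours' compound treatment of HT-1080-NT cells (750 cells/well, RPMI, 5% FBS, 37 degrees C).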
uPA generation = inhibitors of cell surface uPA generation. cell surface uPA generation assay, qHTS. Potency, µM (doses to about 38.3 µM), without a hit: top-dose activity change, negative = inhibition, usual class: inhibitors. 330,000 tested, 0.31% active; active means well fitted inhibition curve with a large enough effect; inconclusive means small, poorly fitted or top-dose-only effect; inactive means no such curve, though single readings can be large or run the other way; tested in mouse RAW 264.7 cells; further: potency means the concentration at half of the fitted maximal effect; nearly all actives have a fitted effect of over 55% in size
DT40 TDP1 CPT = growth inhibition of DT40 Tdp1-/-;hTDP1 cells with camptothecin (screen for TDP1 inhibitors) | chicken DT40 Tdp1-/-;hTDP1 cells + 20 nM CPT, ATP luminescence, 48 h | Potency, µM (doses to about 46.2 µM), for the others: at the highest dose activity change, negative = growth inhibition, actives largely listed as inhibitors | 420,000 tested, 12% active; further: potency means the concentration at half of the fitted maximal effect; nearly all actives have a fitted effect of over 55% in size
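Chicken DT40 Tdp1-/- cells stably complemented with human TDP1 were seeded at 400 cells/well in medium containing 20 nM camptothecin, exposed to pin-transferred compounds, and grown at 37 °C for at least 48 hr. Viability was read as ATP luminescence.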
An asterisk follows results filed as active; i = inactive; ? = inconclusive; / = no result shown. This is a sample that favours compounds with a hit; in the whole collection about 19% have one here. Unless noted, the call rests on the fitted dose curve; in most records, active means well fitted curve in the direction sought with a large enough effect; inconclusive means small, poorly fitted or top-dose-only effect, or another doubt; inactive means no such curve, though single readings can be large; an effect the other way counts as inactive or inconclusive. Unless noted, on the % scale 0 is the no-effect control and ±100 the full control effect.

SMILES	TDP1 cell noCPT	HT1080 IDH1KD tx	IL-1B inflam inh	HT1080-NT tox	uPA generation	DT40 TDP1 CPT
O=C1C(Cc2ccc3[nH]ccc3c2)NC(=S)N1c1ccccc1 (configuration not stated)	-8%	13%	/	4%	-2%	4%
CCc1nn(C)c(N)c1C	3%	24%	0	-1%	-1%	-2%
Cc1c(C(=O)NCc2cccc(Cl)c2)sc2ncnc(N(C)C3CCCCC3)c12	?	/	/	/	/	21µM*
CCCN(CC(=O)Nc1ccccc1C)C(=O)c1ccc(N2CCCC(C)C2)c([N+](=O)[O-])c1 (configuration not stated)	?	-16%	-71*	-18%	-9%	?
COc1ccc(OC)c(CNC(=O)CCC(=O)N2Cc3cccc(OC)c3Oc3ncccc32)c1	-22%	0%	1	3%	-16%	1%
CCOC(=O)c1ccc2ncc(C(=O)OCC)c(Nc3ccc(N4CCOCC4)cc3)c2c1	6.5µM*	?	-7	?	2%	10µM*
Cc1oc(-c2ccc(C(=O)Nc3ccc(F)cc3F)cc2)nc1COc1ccccc1	-28%	/	/	/	/	-28%
COc1ccccc1C/C(N)=N/OC(=O)c1ccc2c(c1)OCO2	?	-8%	-2	?	?	?
CCC(C)Cn1cnc2c(SCc3ccccc3F)nc(N)nc21 (configuration not stated)	21µM*	-22%	-56*	-22%	-3%	?
CC1(C)CC(=O)C2=C(C1)NC(=O)CC2	12%	16%	-2	17%	/	-3%
Cc1ccccc1Cn1c(SCc2ccc(C(=O)NC3CCCCC3)cc2)nc2ccncc21	?	/	/	/	/	23µM*
CC(C)OCCCNC(=O)CN1C(=O)COc2ccc(S(=O)(=O)N3CCOCC3)cc21	-13%	/	/	/	/	8%
O=C(NCCCO)c1ccc(CSc2nc3ccccc3[nH]2)cc1	18µM*	-1%	46	-17%	-2%	?
CCOC(=O)N(C)c1c(CC)nc2c(OCc3ccc(S(C)(=O)=O)cc3)cccn12	-20%	10%	3	17%	/	-20%
CCCCNC(=O)c1nc(C2CCN(S(=O)(=O)c3cccc(C(F)(F)F)c3)CC2)oc1-c1cccc(C(F)(F)F)c1	6%	20%	1	?	/	0%
O=[N+]([O-])c1ccc2c(c1)-c1ccccc1C2=NO	16µM*	6%	-75*	0%	4%	18µM*
O=C1C=C(c2ccc(O)cc2)C[C@@H](c2ccc(Cl)cc2)C1	?	-18%	-75*	-9%	2%	?
CCOC(=O)c1c(C)n(CCOc2ccccc2)c2ccc(O)cc12	3%	8%	13	9%	-9%	4%
CCc1ccc(Cn2ncc3c(C(=O)O)cc(C)nc32)cc1	-4%	-11%	15	-8%	1%	-13%
CCC12CCCN3CCC4(C(=C(C(=O)OC)C1)Nc1ccccc14)C32 (configuration not stated)	16µM*	1%	26	0%	-5%	16µM*
CCN1C(=O)[C@H]2[C@@H](c3ccc(OC)cc3)N3C(=O)CN(CCOC)C(=O)[C@@]3(Cc3ccccc3)[C@H]2C1=O	-8%	12%	41	18%	0%	-12%
C=CCN(c1ccccc1)S(=O)(=O)c1cccc(C(=O)NCc2ccncc2)c1	?	-2%	-11	-3%	-6%	?
COc1ccc(Cl)cc1NC(=O)c1ccoc1C	-12%	-4%	2	-7%	-3%	-15%
COCCn1cnc2c(c1=O)c1nc3ccccc3nc1n2/N=C/c1ccco1	?	13%	-11	15%	-6%	?
Cc1c(C(=O)NCC2CCCO2)oc2ccc3c(c12)C(=O)CC(C)(C)O3 (configuration not stated)	?	1%	17	3%	-12%	-22%
SMILES	TDP1 cell noCPT	HT1080 IDH1KD tx	IL-1B inflam inh	HT1080-NT tox	uPA generation	DT40 TDP1 CPT
CCOc1ccc(N(C)S(=O)(=O)c2ccc(C)c(C(=O)NCc3ccccc3OC)c2)cc1	?	-13%	-20	-5%	-3%	?
CCCCOc1ccc(C(=O)N(C)CC(=O)Nc2ccc(C)cc2)cc1	8%	10%	-17	6%	2%	-24%
C[C@H](CO)N1C[C@H](C)[C@H](CN(C)S(=O)(=O)c2cn(C)cn2)Oc2ccc(NC(=O)Nc3ccc(C(F)(F)F)cc3)cc2CC1=O	13µM*	23µM*	33	5.2µM*	31%	?
O=C(CSc1nnc(SCC(=O)c2ccco2)s1)c1ccco1	10µM*	8%	15	5%	-2%	23µM*
Nc1ccc(/C=C/C(=O)c2ccco2)cc1	?	1%	-23	12%	-4%	-19%
OC[C@H]1O[C@@H](c2nc3ccc(-c4nc(-c5ccc(Br)cc5)no4)cc3[nH]2)C[C@@H]1O	16µM*	18µM*	34	18µM*	/	16µM*
O=C1NC(=S)/C(=C\c2ccc(-c3ccccc3Cl)o2)S1	13µM*	?	-4	?	3%	23µM*
Nc1ccccc1Sc1nc2ccccc2[nH]1	15µM*	-14%	27	-16%	-7%	13µM*
S=C(NCCc1ccccc1)Nc1ccc(Br)cc1	23µM*	-4%	-70*	7%	0%	?
COc1ccccc1-c1noc(Cn2cc(S(=O)(=O)N3CCCC3)ccc2=O)n1	-24%	2%	10	-4%	8%	-14%
CCOC(=O)Nc1oc2ccccc2c(=O)c1C	-5%	7%	19	12%	-1%	0%
Cc1cnc(CNC(=O)C2(C)CCCN2CC(C)C)cn1 (configuration not stated)	-8%	?	61	7%	/	-18%
CCOCCCN1C(=O)CN(C2CCCCCC2)C(=O)C1c1ccc(OCC)c(OC)c1 (configuration not stated)	-29%	/	/	/	/	-24%
COc1ccc(NC(=O)O/N=C/c2c(C)nn(C(C)(C)C)c2C)cc1	?	-11%	0	-16%	2µM*	-20%
